Assay outcomes deposited in PubChem by National Center for Advancing Translational Sciences (NCATS).
FBPA Giardia inh = Giardia lamblia aldolase inhibition | 290,000 compounds, 0.71% hits | A8B2U2 | Potency, µM (top dose mostly 59.6 µM), most hits filed as inhibitors | purified Giardia FBPA; also: nearly all actives have a fitted effect of over 55% in size
Target sequence (A8B2U2 whole entry, looked up): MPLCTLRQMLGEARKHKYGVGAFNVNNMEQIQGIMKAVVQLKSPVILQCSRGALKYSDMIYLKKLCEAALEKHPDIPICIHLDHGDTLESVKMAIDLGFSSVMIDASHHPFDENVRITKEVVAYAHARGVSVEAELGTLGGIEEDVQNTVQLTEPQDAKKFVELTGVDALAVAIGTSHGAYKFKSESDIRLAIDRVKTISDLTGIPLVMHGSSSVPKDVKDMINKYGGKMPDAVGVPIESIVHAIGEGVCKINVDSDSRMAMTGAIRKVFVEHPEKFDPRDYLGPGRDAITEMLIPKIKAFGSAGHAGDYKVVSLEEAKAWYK
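40 nM FBPA preincubated 10 min at RT with compound (up to 57.5 uM final), then substrate plus GAPDH/TPI/NAD/arsenate coupling and diaphorase/resazurin added. Fluorescence read after 20 min at RT, 525/598 nm.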
LmPK inhibitor = inhibitors of Leishmania mexicana pyruvate kinase; Potency, µM (top dose mostly 57.5 µM), hits mostly inhibitors; 290,000 compounds, 0.37% hits; purified LmPK, Kinase-Glo ATP luminescence, 1 h; AID 1721; Q27686
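Pyruvate kinase activity monitored as ATP production (luciferase luminescence). Conditions: 0.1 nM enzyme, 0.5 mM PEP, 0.1 mM ADP, 1 h, RT; normalized against uninhibited and no-enzyme wells.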
Cycloheximide cs = affects cycloheximide protein synthesis inhibition readout, counter-screen | cell reporter, cycloheximide protein synthesis inhibition counterscreen | max response, % | 300,000 compounds, 12% hits; in the data active = max response mostly above about 13%, no sharp cut-off; inactive = mostly below about 14%; also: read at 38.3 µM for the half of the compounds with a filed dose
Tb PYK inh = T. brucei pyruvate kinase inhibition; Q57TT1; TbPYK enzyme, Kinase-Glo Plus ATP luminescence, 45 min; Potency, µM (doses to about 76.8 µM), most hits filed as inhibitors; 410,000 compounds, 0.12% hits; AID 624173; also: nearly all actives have a fitted effect of over 50% in size
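Luminescence from Kinase-Glo Plus, added after a 45-minute room-temperature reaction, served as the end-point read-out. The enzyme and substrate were preincubated with compound before ADP (130 uM final) initiated turnover. Concentration-effect curves came from normalized qHTS data.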
Shiga toxin inh = inhibitors of Shiga toxin in Vero cells. Vero cells, Shiga toxin protein synthesis inhibition reporter. 290,000 compounds, 9.2% hits. AID 2315. inhibition, % at 38.7 µM; in the data active = inhibition mostly above about 28%, no sharp cut-off; inactive = mostly below about 43%
RE007 growth inh = less growth of the S. pombe RE007 Vpr strain; Potency, µM (top dose mostly 92.2 µM), hits mostly inhibitors; AID 651644; 360,000 compounds, 0.21% hits; S. pombe RE007 Vpr strain, BacTiter-Glo ATP luminescence, 24 h; active = well fitted falling curve with a large enough effect; inconclusive = small, poorly fitted or top-dose-only effect; inactive = no such curve, though single readings can be large or run the other way; also: nearly all actives have a fitted effect of over 50% in size
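Fission yeast RE007 carrying one integrated HIV-1 vpr copy, seeded at OD 0.01 in PMG+AL medium with 23 nL pinned compound. Grown 24 h at 30 degrees; viability read by BacTiter-Glo luminescence after 5 min.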
Large screens that a line does not name were inactive; ! = not active in a repeat. Shown is part of a subset that was picked to be rich in hits. Unless noted, calls follow the shape of the dose curve; as a rule, active = well fitted curve in the direction sought with a large enough effect; inconclusive = small, poorly fitted or top-dose-only effect, or another doubt; inactive = no such curve, though single readings can be large; an effect the other way counts as inactive or inconclusive.

COc1ccccc1NC(=O)Nc1ccc(Br)cn1	none
COc1ccc(Cc2nnc(NS(=O)(=O)c3ccccc3)s2)cc1	none
COc1ccc(CCNC(=O)CCCCCn2c(=O)[nH]c3cc(OC)c(OC)cc3c2=O)cc1OC	none (no result: FBPA Giardia inh, LmPK inhibitor, Cycloheximide cs, Shiga toxin inh, RE007 growth inh)
CN(C)/C=C1/N=C(c2ccccc2)OC1=O	none
CCOc1ccccc1NC(=O)CSc1nc2ccccc2nc1N1CCOCC1	none
COc1ccc([C@H]2[C@H]3C=CC[C@@H](C)[C@@H]3C(=O)N2Cc2ccccc2)cc1Cl	none
CCOC(=O)c1sc(/N=C/c2ccc(O)cc2O)cc1C	Cycloheximide cs 39.7, Shiga toxin inh 41.1
O=C(CSc1nc2ccccc2nc1N1CCOCC1)Nc1ccccc1F	Cycloheximide cs 20.0, Shiga toxin inh 24.1
Fc1ccc(-c2noc3ncnc(Nc4ccc(F)cc4F)c23)cc1	none (no result: FBPA Giardia inh, LmPK inhibitor, Cycloheximide cs, Shiga toxin inh, RE007 growth inh)
CCOCc1nnc(NC(=O)c2cccc(OC)c2)s1	Cycloheximide cs 25.3, Shiga toxin inh 57.1
Oc1oc(-c2ccccc2)nc1/C=N/c1nccs1	Cycloheximide cs 33.0, Shiga toxin inh active
CCC(C(=O)OC)n1nnc2sc(-c3ccccc3)cc2c1=O (configuration not stated)	none (no result: FBPA Giardia inh, LmPK inhibitor, Cycloheximide cs, Shiga toxin inh, RE007 growth inh)
O=C(Nc1ccc(Br)cn1)c1cccc(C(=O)Nc2ccc(Br)cn2)c1	none
COc1c(C(=O)Nc2ccc(Br)cn2)ccc2ccccc12	Cycloheximide cs 25.7, Shiga toxin inh 76.5
CCc1ccccc1N(C)C(=O)c1ccc2c(=O)n3c(nc2c1)CCCCC3	none (no result: FBPA Giardia inh, LmPK inhibitor, Cycloheximide cs, Shiga toxin inh, RE007 growth inh)
Cc1ccc(S(=O)(=O)Cc2ccc(C(=O)NCCc3ccc(Cl)cc3)o2)cc1	none (no result: FBPA Giardia inh, LmPK inhibitor, Cycloheximide cs, Shiga toxin inh, RE007 growth inh)
COc1cccc(CN(C)C(=O)c2ccc3c(=O)n4c(nc3c2)CCC4)c1	none (no result: FBPA Giardia inh, LmPK inhibitor, Cycloheximide cs, Shiga toxin inh)
CN(C)/C=C1\N=C(c2ccc(Cl)cc2Cl)OC1=O	Cycloheximide cs 20.8
Fc1ccc(NC(=S)NCCc2ccccc2)c(F)c1F	Cycloheximide cs 35.5, Shiga toxin inh 109.3
c1ccc(-c2nn[nH]n2)c(Nc2cccc3c2CCCC3)c1	none (no result: LmPK inhibitor, Tb PYK inh, RE007 growth inh)
S=C(NCCCc1ccccc1)Nc1ccccc1	Cycloheximide cs 20.0 (no result: FBPA Giardia inh)
Cc1c(N=Cc2nc3ccccc3[nH]2)c(=O)n(-c2ccccc2)n1C	Cycloheximide cs 46.4, Shiga toxin inh 89.7
CN(C(=O)c1ccc2c(=O)n3c(nc2c1)CCCCC3)c1cccc(Cl)c1	Cycloheximide cs 17.5
Cc1c(N=Cc2nc3ccccc3n2C)c(=O)n(-c2ccccc2)n1C	Cycloheximide cs 49.3, Shiga toxin inh 63.6
CN(C)c1ccc(-c2cccc(C3CC=CC4C3C(=O)N(Cc3ccccc3)C4c3ccc(C(F)(F)F)cc3)c2)cc1 (configuration not stated)	Cycloheximide cs 14.1!
O=C(CSc1ncc2c(n1)-c1ccc(Cl)cc1N(Cc1ccccc1)S2(=O)=O)Nc1ccccc1C(F)(F)F	none (no result: FBPA Giardia inh, LmPK inhibitor, Cycloheximide cs, Shiga toxin inh, RE007 growth inh)
CCN(CC)c1ccc2cc(-c3nc4sc5c(c4c(=O)[nH]3)CCC(C(C)(C)C)C5)c(=O)oc2c1 (configuration not stated)	none (no result: FBPA Giardia inh, LmPK inhibitor, Cycloheximide cs, Shiga toxin inh, RE007 growth inh)
COc1cccc(C2C(C(=O)Nc3ccccc3OC)=C(C)Nc3nc4ccccc4n32)c1 (configuration not stated)	none (no result: FBPA Giardia inh, LmPK inhibitor, Cycloheximide cs, Shiga toxin inh, RE007 growth inh)
CCOc1ccc(C(=O)Nc2ccc3oc(-c4ccc5ccccc5c4)nc3c2)cc1	none (no result: FBPA Giardia inh, LmPK inhibitor, Cycloheximide cs, Shiga toxin inh, RE007 growth inh)
O=C(Nc1ccc(F)cc1)c1ccc(Cn2nc(N3CCN(c4ccccc4)CC3)ccc2=O)o1	none (no result: FBPA Giardia inh, LmPK inhibitor, Cycloheximide cs, Shiga toxin inh, RE007 growth inh)
CCOC(=O)CC(=O)CSc1nnc2sc3ccccc3n12	none
O=c1c2c3c(sc2ncn1-n1cccc1)CCCCC3	Cycloheximide cs 36.0, Shiga toxin inh 56.2
CCc1ccc2c(c1)NC(c1cccnc1)=NC(c1ccc(C(C)(C)C)cc1)=N2	none (no result: FBPA Giardia inh, LmPK inhibitor, Cycloheximide cs, Shiga toxin inh, RE007 growth inh)
CCc1ccc(NC(=O)Cn2cnc3sc(C)c(S(=O)(=O)N4CCC(C)CC4)c3c2=O)cc1	none (no result: FBPA Giardia inh, LmPK inhibitor, Cycloheximide cs, Shiga toxin inh, RE007 growth inh)
Cc1ccc(C2=N/C(=C\N(C)C)C(=O)O2)cc1	Cycloheximide cs 39.8, Shiga toxin inh 74.9
Cc1c(N=C2C=CC(=O)c3ccccc32)c(=O)n(-c2ccccc2)n1C	FBPA Giardia inh 17.7µM, LmPK inhibitor inconclusive, Tb PYK inh inconclusive, RE007 growth inh inconclusive
Cc1nc(CS(=O)(=O)c2ccccc2)cc(Sc2ccccc2Cl)n1	Cycloheximide cs 38.0, Shiga toxin inh 104.6
CC(C)(C)c1ccc(C(=O)NC(=S)N2CCCCCC2)cc1	Cycloheximide cs 19.8 (no result: FBPA Giardia inh)
